Bead autofluor: compound fluorescence in toxin protease inhibitor counterscreen. compound autofluorescence counterscreen, microsphere flow cytometry; active compounds read high. fluorescence intensity (test concentration not listed). actives 3.1% (n = 360,000). AID 624483; in the data active = fluorescence intensity above about 16000; inconclusive = no clear call, values can overlap the other calls
BoNT A protease: BoNT/A light chain protease inhibitors, primary screen, biochemical, flow cytometry, MLPCN library; actives 0.17% (n = 360,000); inhibition, % at 10 µM; Botulinum neurotoxin type A light chain protease (Clostridium botulinum A str. ATCC 3502); multiplex microsphere protease substrate cleavage; also: plate controls were buffer without enzyme for full effect and enzyme alone for no effect
BoNT F protease: BoNT/F light chain protease inhibitors, primary screen, biochemical, flow cytometry, MLPCN library; inhibition, % at 10 µM; Multiplex microsphere protease cleavage assay; Botulinum neurotoxin type F light chain protease (Clostridium botulinum); actives 0.22% (n = 360,000); in the data active = inhibition above about 35%, passing the limit was not always enough; inconclusive = no clear call, values can overlap the other calls; also: plate controls were buffer without enzyme for full effect and enzyme alone for no effect
Anthrax LF prot: Bacillus anthracis LF protease inhibitors, primary screen, biochemical, multiplex microsphere, MLPCN library; Lethal factor (Bacillus anthracis), P15917; multiplex microsphere protease cleavage assay; inhibition, % at 10 µM; actives 0.12% (n = 360,000); also: plate controls were buffer without enzyme for full effect and enzyme alone for no effect
Target sequence (P15917 whole entry, looked up): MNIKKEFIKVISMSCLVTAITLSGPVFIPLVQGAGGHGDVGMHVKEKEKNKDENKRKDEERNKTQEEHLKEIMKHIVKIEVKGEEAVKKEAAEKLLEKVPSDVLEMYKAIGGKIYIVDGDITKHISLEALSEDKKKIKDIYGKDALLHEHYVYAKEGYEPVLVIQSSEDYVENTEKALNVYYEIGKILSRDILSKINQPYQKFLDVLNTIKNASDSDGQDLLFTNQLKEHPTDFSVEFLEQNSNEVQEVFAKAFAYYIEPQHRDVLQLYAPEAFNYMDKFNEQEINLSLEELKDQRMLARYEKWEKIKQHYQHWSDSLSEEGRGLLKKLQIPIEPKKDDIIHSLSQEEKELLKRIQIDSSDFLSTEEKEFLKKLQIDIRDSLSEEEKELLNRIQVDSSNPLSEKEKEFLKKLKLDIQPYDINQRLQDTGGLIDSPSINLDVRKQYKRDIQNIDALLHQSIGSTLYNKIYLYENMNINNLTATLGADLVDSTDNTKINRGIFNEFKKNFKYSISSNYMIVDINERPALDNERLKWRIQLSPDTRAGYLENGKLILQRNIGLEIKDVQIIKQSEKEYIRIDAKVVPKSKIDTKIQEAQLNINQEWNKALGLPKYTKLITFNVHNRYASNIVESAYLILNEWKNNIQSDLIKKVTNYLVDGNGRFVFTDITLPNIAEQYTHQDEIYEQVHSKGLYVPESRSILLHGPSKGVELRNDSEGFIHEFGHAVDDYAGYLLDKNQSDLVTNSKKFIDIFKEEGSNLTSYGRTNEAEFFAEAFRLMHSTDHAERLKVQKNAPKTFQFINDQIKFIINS
Active calls of the source: *; ? = inconclusive. This is a sample that favours compounds with a hit; in the whole collection about 3.5% have one here. Rule as the data show it, unless noted: active = inhibition above about 30%; inconclusive = no clear call, values can overlap the other calls; inactive = below that.

SMILES | Bead autofluor | BoNT A protease | BoNT F protease | Anthrax LF prot
CCOC(=O)C1CCCCN1Cc1ccccc1C(F)(F)F (configuration not stated) | 17635* | 5 | 4 | -4
COc1ccc(OC)c(/C=C2\SC(=S)N(Cc3cccnc3)C2=O)c1 | 3135 | 42* | 13 | 21
CCCCn1c(N)c(N(C(=O)CSc2nncn2-c2ccccc2C)C2CCCC2)c(=O)[nH]c1=O | 3673 | 0 | 4 | 10
CCN(CC(=O)NCc1cccs1)S(=O)(=O)c1ccc(F)cc1 | 4753 | 3 | 8 | -1
CCn1nc(C)c(/C=C/C(=O)Nc2ccc(C)cc2C)c1C | 2035 | 5 | 39* | 2
O=C(Cn1nc(-c2ccccc2)ccc1=O)NCCN1CCN(c2cccc(Cl)c2)CC1 | 21385* | -2 | -6 | -3
CN(C)c1cccc(NC(=O)CCc2ccccc2)c1 | 7865 | 12 | 75* | 25
CC(C)CC(=O)N1CCN(Cc2ccccc2Cl)CC1 | 3660 | -2 | 5 | 2
Cc1ccc(/C=N\Nc2cn[nH]c(=O)c2Cl)cc1 | 23558* | 1 | -5 | -1
CCN(CC(=O)Nc1ccc(C#N)cc1)CC(=O)Nc1ccc2c(c1)OCCO2 | 3492 | 0 | 0 | 1
CNc1ccccc1-c1nc2ccccc2n(C)c1=O | 3661 | 4 | ? | 3
CN(C)S(=O)(=O)c1c(Cl)cccc1Cl | 23563* | 1 | 1 | 0
C=C(C)CSc1nc2sc3c(c2c(=O)n1-c1ccccc1)CCN(C)C3 | 4836 | 37* | 9 | 16
c1ccc(SC23CCCCN(CCC2)C32OCCO2)cc1 (configuration not stated) | 5459 | -1 | -7 | -5
Cn1ccnc1SCc1ccc([N+](=O)[O-])cc1 | 19757* | ? | 7 | 2
CCOC(=O)C1CC2=C(CC(C)(C)CC2=O)N(CCOC)C1=O (configuration not stated) | 3716 | 0 | -2 | -5
CC1(C)CC(CC(=O)Nc2ccccn2)C(=O)O1 (configuration not stated) | 23618* | -1 | -1 | 0
O=C(Nc1cc(C(F)(F)F)ccc1N1CCOCC1)c1cncc(Br)c1 | 22690* | -10 | -11 | -1
Nc1cc2c([N+](=O)[O-])cccc2o1 | 4579 | 3 | 38* | -4
Cc1c(C(=O)NC(C)C)sc2ncn(CC(=O)N3CCC(C)CC3)c(=O)c12 | 19793* | 2 | 2 | -8
Cc1ccc(C(C(=O)NC2CCCCC2)N(C(=O)Cc2c[nH]c3ccccc23)c2ccccc2)o1 (configuration not stated) | 20827* | ? | 4 | -2
O=C(COC(=O)c1ccc(F)c(S(=O)(=O)N2CCOCC2)c1)NCCc1ccc(F)cc1 | 2904 | 0 | -2 | -8
C[C@@H]1CN([C@@H](C)CO)C(=O)CCCn2nncc2CO[C@H]1CN(C)C(=O)Nc1ccc(-c2cccs2)cc1 | 3719 | 0 | -2 | -4
COc1cc(OC)c(C2=NOC(C(=O)N3CCCc4ccccc43)C2)cc1Cl (configuration not stated) | 23619* | -2 | 0 | -7
CCOC(=O)CSCC(=O)Nc1cc(C)ccc1C | 26149* | -9 | -10 | -2
SMILES | Bead autofluor | BoNT A protease | BoNT F protease | Anthrax LF prot
COC(=O)N(C)C[C@@H]1OCc2cnnn2CCCC(=O)N([C@H](C)CO)C[C@H]1C | 3549 | 0 | 4 | -1
CCOC(=O)N1CCN(C(=O)CSc2ccccc2)CC1 | 23877* | -1 | -4 | -1
COc1ccc(S(=O)(=O)N(C(C)=O)c2ccc3oc(=O)sc3c2)cc1 | 20711* | -1 | 1 | 1
COC(=O)[C@H](CCSC)NC(=O)NCCc1ccc(F)cc1 | 23311* | -1 | -2 | -2
CC(C)(C)NC(=O)C(c1ccc(-c2ccccc2)cc1)N(C[C@H]1CC[C@@H]([C@@H]2CC[C@H](CO)O2)O1)C(=O)c1ccccc1F (some centres not stated) | 3525 | 0 | 4 | -8
CCN(CC)C(=O)CSc1nnc(-c2ccc(S(=O)(=O)N3CCCC3)cc2)o1 | 22144* | ? | -1 | -1
O=C1c2ccccc2C(=O)N1CCc1nc(-c2ccc(Cl)cc2)no1 | 21023* | 2 | 2 | -35
O=C(COc1ccc(S(=O)(=O)N2CCOCC2)cc1)NCCc1ccccc1 | 5843 | -1 | ? | 0
N#Cc1c(-c2ccc(Cl)cc2)n(O)c2ccccc12 | 4245 | 0 | -11 | -3
O=C(Nc1ccc(S(=O)(=O)NC2=NCCCCC2)cc1)c1cccc(OC(F)F)c1 | 3637 | 0 | 4 | -2
Cc1ccc(C(=O)NN2C(=O)/C(=C/c3cn(C)c4ccccc34)SC2=S)cc1 | 2904 | 43* | 23 | 26
CCNC(=O)C1CCCN(C(=O)c2ccccc2F)CC1 (configuration not stated) | 3572 | 0 | -2 | -4
CCOC(=O)c1ccc(-c2cccc(C(F)(F)F)c2)nc1C | 22705* | 1 | -3 | -2
CCOC(=O)N1CCN(C(=O)CSCC(=O)Nc2nc(-c3ccccc3)cs2)CC1 | 23127* | 0 | -2 | -1
CCN(C(=O)COC(=O)c1nc(Cl)ccc1Cl)c1c(N)n(Cc2ccccc2)c(=O)[nH]c1=O | 4034 | 0 | 2 | -2
O=C(OCc1ccc(Cl)cc1)c1cccnc1Cl | 4840 | -1 | -5 | 0
O=C(CN(Cc1cccs1)C(=O)CN1C(=O)COc2ccccc21)NCc1ccco1 | 19004* | 7 | 7 | -6
Cc1cc(N2CCN(Cc3ccccc3)CC2)n2nc(C)c(-c3ccccc3)c2n1 | 22404* | -5 | -10 | -4
COc1ccc(-c2cc3ccccc3oc2=O)cc1NC(=O)c1ccc([N+](=O)[O-])o1 | 23372* | 0 | 1 | 1
COC(=O)[C@@]1(Sc2ccc(C)cc2)CC(=O)N[C@@H]1c1ccc(C(F)(F)F)cc1 | 4449 | 0 | 2 | 1
COc1ccc(-c2noc(CCC(=O)Nc3cccc(C(=O)NC4CC4)c3)n2)cc1OC | 2969 | 0 | -8 | 3
CSCCC(N=Cc1c(O)n(-c2ccc(F)cc2)c(=O)[nH]c1=O)C(=O)OC(C)(C)C (configuration not stated) | 4352 | 1 | -2 | 3
COC(=O)c1ccc(NC(=S)N2CCN(Cc3ccccc3)CC2)cc1 | 6365 | 0 | -1 | -2
COc1ccc(C(=O)COC(=O)CSCc2c(C)noc2C)cc1OC | 22438* | 2 | 1 | 2
N#Cc1cc(Sc2ccccn2)c([N+](=O)[O-])cc1C#N | 4352 | 4 | -5 | 0
SMILES | Bead autofluor | BoNT A protease | BoNT F protease | Anthrax LF prot
CC1(C(=O)NS(=O)(=O)Cc2cccc(Cl)c2)CCN1C(=O)CC1CCCC1 (configuration not stated) | 3818 | 0 | -5 | 1
CC1=C(C(=O)N(C)C)CC(CC(=O)NC(c2ccccc2)c2ccccc2)C(=O)N1CCCN1CCCC1=O (configuration not stated) | 2952 | 0 | -5 | -1
Cc1ccc(S(=O)(=O)C(C#N)c2nc3ccccc3nc2N2CC(C)OC(C)C2)cc1C (configuration not stated) | 17403* | 0 | -4 | 3
COc1ccccc1-c1ccc([C@@H]2C[C@H]3[C@H](CON3C)CN2C(=O)c2ccc(-c3ccccc3)cc2)cc1 | 2958 | 0 | -2 | -12
CCn1c(COc2cccc(OC)c2)nnc1SCC(=O)Nc1ccccc1C(=O)OC | 19252* | ? | 6 | 1
CCN(CC)S(=O)(=O)N1CCC(C(=O)NCCN2CCOCC2)CC1 | 22119* | 3 | 3 | 0
Cc1cc(Cl)ccc1NNC(=O)c1c(C)noc1C | 3972 | -6 | ? | -16
O=C(CNS(=O)(=O)c1ccccc1)OCC(=O)c1ccc(OC(=O)c2ccccc2)cc1 | 21032* | ? | 7 | 0

Compound activity as filed in PubChem.
